Bioassay records: PubChem BioAssay, National Center for Advancing Translational Sciences (NCATS)
Compounds with a hit are over-represented: about 6.5% of the library has one in this group of screens.
LASV entry inh: inhibitors of Lassa virus binding or cell entry; Lassa virus pseudotype entry inhibition, cell reporter; 1.2% of 300,000 active; Potency, µM (series often up to 37.9 µM), for the others: at the top dose activity change, negative = inhibition, most hits filed as inhibitors; AID 540256; calls by dose curve; tested in HEK293 cells; further: potency means the concentration at half of the fitted maximal effect; nearly all actives have a fitted effect of over 50% in size
MARV entry inh: Marburg virus entry inhibition; Marburg virus pseudotyped entry inhibition, cell reporter; Potency, µM (doses to about 37.8 µM), for the others: at the top dose activity change, negative = inhibition, most hits filed as inhibitors; 1.8% of 300,000 active; AID 540276; calls by dose curve; tested in HEK293 cells; further: potency means the concentration at half of the fitted maximal effect
Vaccinia Venus: vaccinia inhibition (Venus reporter). 0.46% of 330,000 active. Potency, µM (titrated, usually from 36.5 µM), inactives show at the highest dose activity change, negative = inhibition, hits mostly inhibitors. Vaccinia virus Venus reporter expression, fluorescence; calls by dose curve; tested in A549 cells; further: potency means the concentration at half of the fitted maximal effect; nearly all actives have a fitted effect of over 30% in size
HCMV inh: human cytomegalovirus inhibition; activity change, negative = inhibition, % at 57.5 µM; 4.5% of 410,000 active; HFF cells, HCMV-luciferase reporter, 72 h; active compounds read low; in the data active means activity change below about -60%; inconclusive means no clear call, values can overlap the other calls; inactive means above about -39%
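Two compound doses tested in HFFs infected with HCMV-luciferase, MOI 1 PFU/cell, 72 h at 37C. Lysate luminescence read with OneGlo; data normalized against buffer-only and 10uM Salinomycin inhibitor controls.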
FMDV inh: foot and mouth disease virus antiviral activity; Potency, µM (series often up to 57.9 µM), for inactives: at the top dose activity change, negative = inhibition, usual class: inhibitors; 1.2% of 410,000 active; FMDV antiviral cell-based qHTS; calls by dose curve; tested in HEK293T cells; further: read-out not given here; potency means the concentration at half of the fitted maximal effect; nearly all actives have a fitted effect of over 45% in size
VACV mCherry inh: vaccinia inhibition (mCherry reporter) | 0.63% of 310,000 active | Vaccinia virus mCherry reporter infection, fluorescence | Potency, µM (highest dose often 36.5 µM), for inactives: top-dose activity change, negative = inhibition, hits mostly inhibitors; calls by dose curve; tested in A549 cells; further: potency means the concentration at half of the fitted maximal effect; nearly all actives have a fitted effect of over 35% in size
* hit, by the source's call; i = inactive; ? = inconclusive; / = not tested or not shown; + = active, no number; ! = repeats disagree; [ ] = dose if it differs, or a comment. On the % scale 0 is the no-effect control and ±100 the full control effect.

SMILES	LASV entry inh	MARV entry inh	Vaccinia Venus	HCMV inh	FMDV inh	VACV mCherry inh
O=[N+]([O-])c1cc(/C=N/O)ccc1SCc1ccccc1	12%	7%	/	-66*	7%	/
CC(C)c1nnc(NC(=O)CSc2nc3ccccc3s2)s1	-5%	3%	/	-73*	19%	/
CCCCC(=O)OCC(=O)N1N=C(c2c[nH]c3ccccc23)C(O)C1c1ccc(OC)cc1 (configuration not stated)	/	/	/	-61*	-37%	/
COc1ccc(NC(=S)NCCc2c(C)[nH]c3ccc(OC)cc23)cc1	?	0%[46.1 µM]	-13%	-69*	11%	-22%
COc1ccc(CCNC(=O)c2cnn(-c3nccc(-c4ccco4)n3)c2C)cc1	/	/	-5%	/	39%	-18%
Cc1nc(OCc2ccccc2)c2ccccc2n1	?	?	-16%	-20	?	/
S=C(NCCc1ccccc1)Nc1cccc2cnccc12	?	-29%[46.1 µM]	-23%	-95*	-12%	-28%
CCc1ccc(CN(Cc2ccco2)C(=O)COc2ccc(Cl)cc2C)cc1	?	4%[46.1 µM]	-15%	-39	-27%	-2%
Oc1ccc(Cc2ccccc2Cl)c(O)c1	?	10%	-15%	-5	?	-27%
CCOC(=O)c1c(NC(=O)c2cc3n(n2)C(C(F)(F)F)CC(c2cccs2)N3)sc(C)c1C (configuration not stated)	-19%	9%	-5%	?	0%	-9%
CC(C)CO/N=C1\C[C@@H](O)[C@@H](O)[C@@H]2[C@@H]3C(=O)N(c4ccc(F)cc4F)C(=O)[C@@H]3CC[C@@H]12	/	-10%[14.2 µM]	/	/	/	/
Cc1ccc(C)c(C2=NNC(=NCc3ccccc3)SC2)c1	?	?	-15%	-66*	6%	-8%
O=C(/C=C1\NC2(CCCC2)Cc2ccccc21)N1CCOCC1	-14%	-10%	-18%	-23	?	/
CN(C)S(=O)(=O)c1ccc(C(=O)Nc2ccc(F)cc2F)cc1	/	/	-18%	28	3%	i
Oc1c(N=Nc2ccc(F)cc2)ccc2ccccc12	?	?	8%	97	14µM*	?
N#CCCN1CCN(C(=S)c2ccc(-c3cccc(Cl)c3)o2)CC1	26%	-16%	-20%	21	47%	-30%
Cn1c(SCc2ccc(F)cc2)nc2ccc(C(=O)NCc3ccc(F)cc3)cc21	/	?	-22%	-69*	?	-16%
COc1ccc(CCNC(=O)CCn2c(=O)c3ccccc3n(Cc3ccccc3C)c2=O)cc1OC	-10%[46.1 µM]	?	8%	-29	-22%	-1%
Cc1ncc2c(c1CNC(=O)c1ccc3c(c1)OCO3)CCN(C(=O)c1ccc3ccccc3c1)C2	/	/	-27%	/	-9%	-7%
Cc1nc(/N=C(\N)NC(=O)c2ccccc2)nc2ccccc12	1%	?	-4%	41	40%	i
CCCCN=c1scc(-c2ccc3c(c2)NC(=O)CO3)n1N=C1CCCC1	?	?	/	-76*	25µM*	/
CN(Cc1ccccc1)c1nc2c(S(=O)(=O)c3cccc(Cl)c3)nnn2c2ccsc12	6%[46.1 µM]	/	-9%	7	8%	-9%
O=c1c2c(nc3c(-c4ccc(Cl)cc4)c[nH]n13)CCCC2	10µM*	?	4.5µM*	-78*	22µM*	?
COc1cc(C2NC(=O)N(C)C3=C2C(=O)N(c2ccccc2)C3)ccc1O (configuration not stated)	-17%[46.1 µM]	-27%[46.1 µM]	13%	-97*	-18%	8%
COc1ccc2ncn(-c3cc(OC(C)c4ccccc4Cl)c(C(N)=O)s3)c2c1 (configuration not stated)	0.1µM*	/	/	/	/	/
SMILES	LASV entry inh	MARV entry inh	Vaccinia Venus	HCMV inh	FMDV inh	VACV mCherry inh
COc1ccc(Cl)cc1N(CC(=O)NC(C)(C)C)S(=O)(=O)c1ccc(C)c([N+](=O)[O-])c1	8%	?	-16%	-76*	-11%	-7%
O=[N+]([O-])c1ccc(NN=Cc2ccc(O)cc2)nc1	?	?	-2%	8	-17%	?
NNC(=O)c1[nH]c2ccc(Cl)cc2c1-c1ccccc1	?	?	?	-97*	-5%	-27%
COc1cccc(/C=N/NC(=O)c2c(-c3ccccc3)noc2C)c1O	10µM*	11µM*	?	-83*	-13%	10µM*
COc1ccc(-c2cc(C(C)=O)c(C)n2CCC(=O)Nc2ccc(C)c(Cl)c2)cc1	-27%[46.1 µM]	/	-12%	+	-20%	-12%
CN1C(=O)NC(=O)/C(=C\C=C\c2ccccc2[N+](=O)[O-])C1=O	?	?	-7%	-99*	?	-26%
CN(C)S(=O)(=O)Oc1ccc(C(=O)Nc2cccc(C(F)(F)F)c2)cc1	/	/	/	-76*	14µM*	/
O=C(c1ccc2c(c1)OCO2)N1CCN(c2ccc(C(F)(F)F)cn2)CC1	-9%	0%	-26%	?	0%	-6%
O=C(Nc1cccc(Br)c1)Nc1nc2c(s1)CCCCCC2	4%[46.1 µM]	/	-16%	-86*	-4%	-21%
c1ccc(-n2nnnc2NCCc2c[nH]c3ccccc23)cc1	-18%	-5%	/	1	54%	/
CN(c1ccc(OCC(=O)Nc2nc3ccccc3s2)cc1)S(=O)(=O)c1ccccc1	/	0%	/	?	11µM*	/
O=c1cc(O)c2sc(Nc3ccc(F)c(Cl)c3)nc2[nH]1	0%	-1%[46.1 µM]	13%	-101*	15%	4%
COc1ccc(C2=NN(CC(=O)NCCc3ccccc3)C(=O)CC2)cc1	0%[46.1 µM]	/	-7%	75	5%	-6%
COc1ccc([C@@H]2[C@@H](O)[C@H](O)[C@@H](C)N2C)cc1OC	/	/	/	/	-12%	/
COCc1c(C(=O)NCC2CCCN(C)C2)cnn1-c1ncc2c(n1)-c1ccccc1CCC2 (configuration not stated)	/	/	-10%	/	6%	i
Cc1ccc(CSCCNC(=O)c2ccc(N(C)S(=O)(=O)c3ccccc3)cc2)cc1	?	?	?	-12	-28%	/
Cc1ccc(CNC(=O)CCS(=O)(=O)c2cc3c4c(c2)CCN4C(=O)CC3)cc1	12%[46.1 µM]	/	-4%	-9	15%	-5%
CCCCn1c(C)cc2c(c1=O)[C@H]1O[C@](CCCC)(Cc3cc(C#N)ccc31)O2	?	-18%[14.2 µM]	/	/	/	/
Cc1ccc(-c2cc3nc(-c4ccccc4)cc(N)n3n2)cc1	12%	-17%[46.1 µM]	-5%	61	3%	-11%
CC(C)N(C(=NCc1ccccc1)NC(=O)c1ccccc1)C(C)C	/	/	-13%	-89*	47%	i
COc1ccc(C(=O)NCc2nc(-c3cccc(C)c3)no2)cc1OC	10%[46.1 µM]	?	-7%	-23	-7%	-13%
O=C1/C(=N\S(=O)(=O)c2cccs2)C([n+]2cccc(Cc3ccccc3)c2)=C([O-])c2ccccc21	?	2.8µM*	-27%	/	?	?
